Assay [1] is described as follows: rapamycin-like changes in RPL19A-GFP expression – cell-based, S. cerevisiae, multiplex flow cytometry, primary screen (AID 1862; in the data active = percent of DMSO control GFP below about 86%;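 also: lower values mimic rapamycin by blocking the RPL19A rise seen in DMSO cells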). To be noted: S. cerevisiae RPL19A-GFP strain, flow cytometry fluorescence, 3 h; at 10 µM; stronger effect = lower value.
Assay [2] can be described thus: TOR pathway GLN3 branch reporter MEP2-GFP changes – S. cerevisiae, multiplex flow cytometry, primary screen (AID 1867;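 active = GFP response, as percent of the DMSO control, above the screen-wide mean plus 3 SD, about 139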;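 also: median GFP channel fluorescence of barcode-gated MEP2-GFP cells measured by flow cytometry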). The note with it: S. cerevisiae MEP2-GFP strain, 3 h, at 10 µM, stronger effect = higher value. On the technique in general: A flow cytometer gives signals particle by particle.
Assay [3] is described as follows: TOR pathway RTG branch CIT2 reporter changes – S. cerevisiae, GFP fusion, multiplex flow cytometry, primary screen (AID 1870;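 active = percent response above a set limit, the screen-wide mean plus 3 SD, cut at about 130% in these data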;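 also: barcoded CIT2-GFP strain pooled with four other GFP strains with rapamycin as positive control; median GFP fluorescence per well over plate mean of DMSO wells so 100% = DMSO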). To be noted: S. cerevisiae CIT2-GFP expression, 3 h, at 10 µM, stronger effect = higher value.
Assay [4] can be described thus: TOR pathway LAP4-GFP level changes – S. cerevisiae, multiplex flow cytometry, primary screen (AID 1873;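 active = GFP signal, as percent of the solvent control, above the screen mean plus 3 SD, about 149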). The note with it: S. cerevisiae LAP4-GFP expression, 3 h, at 10 µM, stronger effect = higher value.
Assay [5] in a line: yeast AGP1-GFP level changes, GLN3 branch – cell-based, multiplex flow cytometry, S. cerevisiae, primary screen (AID 1887;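 active = GFP signal above the screen-wide mean plus 3 SD, that is over about 124.5% of the solvent control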;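 also: AGP1-GFP fusion strain of S. cerevisiae within a five-strain barcoded multiplex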). To be noted: 3 h, at 10 µM, stronger effect = higher value.
Assay [6] in a line: reduced mouse 2C T cell binding to pMHC/ICAM-1 vesicles – MLPCN validation set, flow cytometry, LFA-1/ICAM-1 modulator project, pilot screen (AID 2523;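 active = response below a set limit, under 55% cells CD8-positive and vesicle-bound, and CD8 cells' 90th-percentile brightness under 279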;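 as to vesicle binding response: mean PE anti-B7-1 fluorescence of CD8+ cells relative to row control; 100% = QL9-loaded vesicles with DMSO vehicle in the same plate row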). To be noted: 2C mouse CD8+ T cells, at 7 µM, stronger effect = lower value; double positive events: measured here: CD8+/vesicle+ event percentage.
In assay [7] the target is Integrin beta-1 (Homo sapiens) + Integrin alpha-4 (Homo sapiens) (UniProt P13612+P05556). The assay is described as follows: alpha4beta1 integrin LIBS antibody binding reduction – U937 cells, HUTS-21 mAb, flow cytometry, validation set, VLA-4 allosteric modulator project, pilot screen (AID 2674;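 active = inhibition above 50%, about 3 SD of the validation set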;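 also: antibody binding induced by the VLA-4 ligand LDV present at three times its Kd; 0% = LDV ligand with antibody and no compound and 100% = antibody without LDV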). The note with it: HUTS-21 LIBS mAb binding, at 6.7 µM, stronger effect = higher value.

The nature of assay [8]: calorie-restriction mimetic ROS inhibitors, yeast – validation compound set, pilot screen (AID 2706;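 active = superoxide response below 65% of plate, a cut near 3 SD across the whole screen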;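 also: yeast exposed to compound for one week at 30 degrees C before staining; 100% = mean of all compound wells on the same plate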). To be noted: S. cerevisiae aging, superoxide DHE fluorescence; at 10 µM; stronger effect = lower value.
For assay [9], the target named is Beta-adrenergic receptor kinase 1 (Homo sapiens) (UniProt P25098). Nature of the assay: GRK2 binders displacing RNA aptamer, biochemical, validation, human GRK2, bead flow cytometry (AID 488806;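 active = aptamer binding inhibition above 30%, about 3 SD of noise from non-fluorescent compounds; inactive = inhibition at or below 30%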). The note with it: bead-bound GRK2, FAM-aptamer displacement, at 10 µM, stronger effect = higher value.
In assay [10] the target is Beta-2 adrenergic receptor (Homo sapiens) (UniProt P07550). Nature of the assay: agonist-induced loss of surface beta2AR – cell-based, FAP fluorogen, flow cytometry, validation set, pilot screen (AID 504459;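 active = percent response above 42, roughly 3 SD of non-fluorescent test compounds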;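 also: agonist-driven loss of surface beta2AR via internalization measured by FAP dye flow cytometry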). To be noted: Am2.2-beta2AR cells, at 10 µM, stronger effect = higher value.
Assay [11] deals with AP-2 complex subunit beta (Homo sapiens) (UniProt P63010). Nature of the assay: beta-arrestin/AP2 interaction blockers – biochemical, validation set, GST-AP2 beads, flow cytometry, pilot screen (AID 504541;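 active = inhibition above 54%, about 3 SD of non-fluorescent compounds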;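 also: AP2 carries R879A mutation and is captured from E. coli lysate; bead-bound FITC arrestin peptide fluorescence measuring arrestin peptide binding to AP2; 0% = DMSO wells and 100% = excess unlabeled arrestin peptide control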). The note with it: FITC arrestin peptide, at 10 µM, stronger effect = higher value.
Assay [12] in a line: cytosolic pH regulators acting via V-ATPase – S. cerevisiae, pHLuorin, HTS validation (AID 504600; in the data active = response above about 15%;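 also: plate controls were DMSO for no effect and reference compound for full effect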). The note with it: V-ATPase proton transport, at 10 µM, stronger effect = higher value.
The subject of assay [13] is anti-desmoglein-3 scFv antibody binding to human DSG3. Nature of the assay: blockers of pathogenic pemphigus antibody–desmoglein-3 binding – biochemical, validation compound set, bead-based, flow cytometry, pilot screen (AID 588368;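 active = binding below the plate cutoff, the plate median minus 3 SD, with a reading above zero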;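 also: signal is the median channel fluorescence of bead-bound GFP antibody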). The note with it: Protein G beads, DSG3-Fc, scFv-GFP binding, at 10 µM, stronger effect = lower value.
For assay [14], the system named is Botulinum neurotoxin type F light chain protease (Clostridium botulinum). Nature of the assay: Clostridium botulinum type F light chain protease inhibitors, microsphere substrate cleavage, validation (AID 588459). To be noted: multiplex microsphere protease substrate cleavage assay, flow cytometry; at 10 µM; stronger effect = higher value.
Assay [15] addresses Botulinum neurotoxin type A (Clostridium botulinum) (UniProt P0DPI0). Nature of the assay: BoNT/A light chain protease inhibitors, biochemical, multiplex microsphere flow cytometry, validation set (AID 588460). The note with it: at 10 µM, stronger effect = higher value.
Assay [16] addresses Lethal factor (Bacillus anthracis) (UniProt P15917). Nature of the assay: Bacillus anthracis lethal factor inhibition, microsphere flow cytometry protease assay, validation at 10 µM (AID 588461). The note with it: multiplex microsphere protease cleavage assay, stronger effect = higher value.
Assay [17] is described as follows: Nile Red efflux blockade in pump-expressing yeast – validation compound set, multiplex, phenotypic, pilot screen (AID 588506;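 active = efflux inhibition above 0.42, the validation set average plus 4 SD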;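 also: Nile Red retained in cells so higher fluorescence means more efflux inhibition; 0 = negative control wells and 1 = enniatin B 25 µM full block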). The note with it: S. cerevisiae pump-expressing triplex, Nile Red efflux flow cytometry; at 10 µM; stronger effect = higher value.
In assay [18] the target is ATP-binding cassette sub-family B member 6 (Homo sapiens) (UniProt Q9NP58). The assay is described as follows: blockers of ABCB6-driven porphyrin uptake – K562-ABCB6 cells, flow cytometry, validation set, pilot screen (AID 588550;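 active = inhibition above the screen-wide mean plus 3 SD, about 51%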;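 also: 0% = DMSO wells and 100% = benzethonium chloride 70 µM positive control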). To be noted: K562-ABCB6 porphyrin accumulation, 1 h, at 10 µM, stronger effect = higher value.
A short description of assay [19]: AML differentiation inducers, ER-HoxA9 marrow cells – cell-based, GFP/MAC1 double positive, flow cytometry, validation set, primary screen (AID 588685;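 active = differentiation response of at least 50%, scaled between solvent and reference control, from cells with both markers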;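 also: compound exposure lasts four days before antibody staining and flow analysis; 0% = DMSO wells and 100% = 5 µM fulvestrant positive control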). To be noted: stronger effect = higher value.

Results filed as inconclusive are left out. Active and inactive are the calls of the source. Unless noted, no rule for the calls is given here.

Sequence of Botulinum neurotoxin type A (Clostridium botulinum) (P0DPI0 whole entry, looked up): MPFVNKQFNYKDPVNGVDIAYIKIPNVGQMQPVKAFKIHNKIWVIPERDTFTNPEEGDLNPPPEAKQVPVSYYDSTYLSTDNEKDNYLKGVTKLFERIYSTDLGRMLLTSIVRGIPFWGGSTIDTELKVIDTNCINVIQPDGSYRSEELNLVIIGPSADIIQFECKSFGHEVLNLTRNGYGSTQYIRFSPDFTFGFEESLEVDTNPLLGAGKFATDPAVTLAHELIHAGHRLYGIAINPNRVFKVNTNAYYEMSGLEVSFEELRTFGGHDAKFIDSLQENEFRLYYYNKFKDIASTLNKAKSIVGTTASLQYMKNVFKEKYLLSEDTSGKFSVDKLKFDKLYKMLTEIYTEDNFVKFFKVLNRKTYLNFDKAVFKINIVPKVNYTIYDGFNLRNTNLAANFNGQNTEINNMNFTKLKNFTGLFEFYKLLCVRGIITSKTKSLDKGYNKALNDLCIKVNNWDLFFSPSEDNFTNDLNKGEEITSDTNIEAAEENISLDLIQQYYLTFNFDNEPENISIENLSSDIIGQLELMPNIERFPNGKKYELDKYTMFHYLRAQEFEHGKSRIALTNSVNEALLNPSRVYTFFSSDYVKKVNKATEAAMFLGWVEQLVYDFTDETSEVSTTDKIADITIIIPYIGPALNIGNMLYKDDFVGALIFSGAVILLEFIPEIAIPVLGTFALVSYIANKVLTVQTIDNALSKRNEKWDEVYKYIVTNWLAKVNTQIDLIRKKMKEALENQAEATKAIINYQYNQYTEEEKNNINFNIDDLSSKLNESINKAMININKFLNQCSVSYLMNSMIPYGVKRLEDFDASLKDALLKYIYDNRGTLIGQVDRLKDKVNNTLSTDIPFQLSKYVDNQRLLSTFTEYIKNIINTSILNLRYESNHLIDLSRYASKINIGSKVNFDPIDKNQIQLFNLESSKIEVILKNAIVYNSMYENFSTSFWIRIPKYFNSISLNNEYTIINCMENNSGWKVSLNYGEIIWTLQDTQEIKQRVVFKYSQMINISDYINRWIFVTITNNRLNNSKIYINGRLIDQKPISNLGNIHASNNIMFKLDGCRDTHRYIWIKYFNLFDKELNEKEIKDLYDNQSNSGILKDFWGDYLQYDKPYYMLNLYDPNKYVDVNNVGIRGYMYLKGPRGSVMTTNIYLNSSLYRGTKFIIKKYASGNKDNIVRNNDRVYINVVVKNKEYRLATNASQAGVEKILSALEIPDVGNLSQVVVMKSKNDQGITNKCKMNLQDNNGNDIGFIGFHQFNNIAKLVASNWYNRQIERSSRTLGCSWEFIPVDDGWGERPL
Sequence of AP-2 complex subunit beta (Homo sapiens) (P63010 whole entry, looked up, one chain of several): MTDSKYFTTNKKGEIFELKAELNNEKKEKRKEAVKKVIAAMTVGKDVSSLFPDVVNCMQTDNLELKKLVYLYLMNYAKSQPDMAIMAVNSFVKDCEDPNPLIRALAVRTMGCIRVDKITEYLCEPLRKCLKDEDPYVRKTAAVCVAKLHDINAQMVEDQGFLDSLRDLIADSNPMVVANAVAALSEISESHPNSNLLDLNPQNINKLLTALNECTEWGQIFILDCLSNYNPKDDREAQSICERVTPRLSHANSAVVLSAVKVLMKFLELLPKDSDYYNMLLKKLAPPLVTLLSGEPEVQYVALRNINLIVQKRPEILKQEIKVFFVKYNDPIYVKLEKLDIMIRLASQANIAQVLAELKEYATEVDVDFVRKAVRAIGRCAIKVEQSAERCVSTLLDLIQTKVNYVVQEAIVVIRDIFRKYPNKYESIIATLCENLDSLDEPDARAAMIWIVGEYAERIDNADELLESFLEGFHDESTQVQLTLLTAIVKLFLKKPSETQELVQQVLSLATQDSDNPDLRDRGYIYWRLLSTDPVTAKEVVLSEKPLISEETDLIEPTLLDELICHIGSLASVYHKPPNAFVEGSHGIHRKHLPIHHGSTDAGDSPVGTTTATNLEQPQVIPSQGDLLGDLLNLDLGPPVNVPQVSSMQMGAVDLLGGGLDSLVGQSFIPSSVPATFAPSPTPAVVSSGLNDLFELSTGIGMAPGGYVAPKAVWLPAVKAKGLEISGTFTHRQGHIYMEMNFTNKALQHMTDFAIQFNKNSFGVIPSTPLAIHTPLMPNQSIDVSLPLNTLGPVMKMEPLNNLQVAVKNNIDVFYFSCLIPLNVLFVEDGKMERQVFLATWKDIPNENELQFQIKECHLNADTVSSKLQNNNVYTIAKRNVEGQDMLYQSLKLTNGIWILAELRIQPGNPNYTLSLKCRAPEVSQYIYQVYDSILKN
Sequence of Integrin beta-1 (Homo sapiens) + Integrin alpha-4 (Homo sapiens) (P05556 whole entry, looked up): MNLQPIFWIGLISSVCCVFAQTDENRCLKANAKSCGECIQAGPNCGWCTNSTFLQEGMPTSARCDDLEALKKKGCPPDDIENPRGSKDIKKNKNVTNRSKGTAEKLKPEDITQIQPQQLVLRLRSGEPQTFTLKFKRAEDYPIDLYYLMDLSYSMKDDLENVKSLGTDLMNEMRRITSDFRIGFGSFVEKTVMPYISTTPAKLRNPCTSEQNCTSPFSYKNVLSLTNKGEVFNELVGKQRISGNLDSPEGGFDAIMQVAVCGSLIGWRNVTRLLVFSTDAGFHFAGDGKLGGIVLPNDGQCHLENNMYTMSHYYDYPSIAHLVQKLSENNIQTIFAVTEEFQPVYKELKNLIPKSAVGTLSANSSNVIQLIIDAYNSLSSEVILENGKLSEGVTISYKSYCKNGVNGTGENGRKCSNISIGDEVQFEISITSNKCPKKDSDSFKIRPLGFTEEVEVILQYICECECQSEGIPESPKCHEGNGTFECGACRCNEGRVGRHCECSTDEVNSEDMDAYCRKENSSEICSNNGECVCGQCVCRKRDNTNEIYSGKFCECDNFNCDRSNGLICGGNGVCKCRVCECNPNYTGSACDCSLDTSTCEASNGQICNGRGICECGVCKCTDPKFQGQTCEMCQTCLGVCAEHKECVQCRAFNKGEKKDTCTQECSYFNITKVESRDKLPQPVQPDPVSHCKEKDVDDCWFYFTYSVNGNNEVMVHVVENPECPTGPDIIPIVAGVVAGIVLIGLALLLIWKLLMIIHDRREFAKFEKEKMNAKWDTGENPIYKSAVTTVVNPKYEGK
Sequence of Integrin beta-1 (Homo sapiens) + Integrin alpha-4 (Homo sapiens) (P13612 whole entry, looked up): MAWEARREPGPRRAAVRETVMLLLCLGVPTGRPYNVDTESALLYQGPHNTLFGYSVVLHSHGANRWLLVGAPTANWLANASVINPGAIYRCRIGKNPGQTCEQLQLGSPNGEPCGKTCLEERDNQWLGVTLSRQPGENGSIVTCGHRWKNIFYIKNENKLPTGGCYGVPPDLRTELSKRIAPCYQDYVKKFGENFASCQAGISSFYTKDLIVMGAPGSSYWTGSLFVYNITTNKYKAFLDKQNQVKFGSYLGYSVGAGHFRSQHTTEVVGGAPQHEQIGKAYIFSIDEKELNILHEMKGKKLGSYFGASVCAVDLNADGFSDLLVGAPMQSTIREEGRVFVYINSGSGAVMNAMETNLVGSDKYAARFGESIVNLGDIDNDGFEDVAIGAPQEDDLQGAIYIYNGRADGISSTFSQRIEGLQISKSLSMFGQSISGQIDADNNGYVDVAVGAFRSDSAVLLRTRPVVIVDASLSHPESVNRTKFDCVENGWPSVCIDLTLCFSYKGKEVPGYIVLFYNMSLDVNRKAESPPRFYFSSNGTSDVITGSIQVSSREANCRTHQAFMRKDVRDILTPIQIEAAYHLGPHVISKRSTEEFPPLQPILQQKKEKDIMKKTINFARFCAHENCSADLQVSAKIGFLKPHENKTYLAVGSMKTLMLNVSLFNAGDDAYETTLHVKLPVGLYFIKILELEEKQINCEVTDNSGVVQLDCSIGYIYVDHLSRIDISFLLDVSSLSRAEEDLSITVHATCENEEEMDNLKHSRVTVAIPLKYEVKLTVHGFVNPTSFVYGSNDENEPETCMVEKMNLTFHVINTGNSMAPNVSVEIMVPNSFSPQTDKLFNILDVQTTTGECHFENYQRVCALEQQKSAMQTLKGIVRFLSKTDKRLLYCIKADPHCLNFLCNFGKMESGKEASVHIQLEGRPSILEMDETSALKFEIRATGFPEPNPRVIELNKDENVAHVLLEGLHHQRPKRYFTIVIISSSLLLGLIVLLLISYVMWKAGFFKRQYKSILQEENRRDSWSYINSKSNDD
Sequence of Beta-2 adrenergic receptor (Homo sapiens) (P07550 whole entry, looked up): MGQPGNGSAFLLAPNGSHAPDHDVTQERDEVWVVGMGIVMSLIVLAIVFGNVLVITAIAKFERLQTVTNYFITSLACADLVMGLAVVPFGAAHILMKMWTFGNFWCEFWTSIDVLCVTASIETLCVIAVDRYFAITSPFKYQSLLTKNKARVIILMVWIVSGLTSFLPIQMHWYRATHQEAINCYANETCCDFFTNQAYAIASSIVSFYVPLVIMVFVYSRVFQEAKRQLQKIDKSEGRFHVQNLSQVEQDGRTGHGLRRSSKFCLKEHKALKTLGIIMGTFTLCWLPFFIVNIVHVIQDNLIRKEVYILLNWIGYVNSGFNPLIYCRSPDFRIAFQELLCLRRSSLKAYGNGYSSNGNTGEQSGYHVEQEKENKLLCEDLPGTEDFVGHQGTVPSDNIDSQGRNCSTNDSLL

The term inhibition denotes the drop in the measured response relative to a control, in per cent. Consider `NNC(=O)c1ccc(Cl)cc1`, for which the percent of DMSO control GFP in assay [1] is 102% (inactive). Besides, the GFP response vs DMSO in assay [2] is 103% (inactive); in [4] it was 102% (inactive). Besides, the percent response of DMSO control in [3] was 104% (inactive). The GFP response, % of DMSO in assay [5] was 102% (inactive). For the same compound, the double positive events in [6] is 56.2%. The vesicle binding response in [6] is 114% (inactive). Further, the inhibition is 0.25% (inactive) in assay [7]; 3.28% (inactive) in assay [11]; -1.9% (inactive) in assay [14]; 0.4% (inactive) in [15]; 6.8% (inactive) in assay [16]; -3% (inactive) in [18]. Further, the superoxide response (% of plate) in assay [8] is 88.1% (inactive). Moreover, the aptamer binding inhibition in [9] is -2% (inactive). Also, the response in assay [10] was 7.16% (inactive); in [12], 3.19% (inactive). The binding (% of control) in assay [13] was 98.7% (inactive). Further, the efflux inhibition (fraction of control) in assay [17] is -0.36 (inactive). Also, in [19], the differentiation response is 2.74% (inactive).
Regarding `COc1ccc(CN2CC3CC(C2)c2cccc(=O)n2C3)cc1OC` (stereo not given), the percent of DMSO control GFP in assay [1] is 105% (inactive). In addition, the GFP response vs DMSO was 101% (inactive) in assay [2] and 84.1% (inactive) in assay [4]. Besides, the percent response of DMSO control in [3] was 95.4% (inactive). In addition, the GFP response, % of DMSO in assay [5] was 95.1% (inactive). Also, the double positive events in assay [6] stood at 60.2%. In [6], the vesicle binding response was 170% (inactive). The inhibition is 14.1% (inactive) in assay [7]; -0.56% (inactive) in assay [11]; 1.7% (inactive) in assay [14]; -1.2% (inactive) in assay [15]; -0.8% (inactive) in assay [16]; 8% (inactive) in assay [18]. The superoxide response (% of plate) in assay [8] is 93% (inactive). Besides, in [9], the aptamer binding inhibition is 0% (inactive). Further, the response in assay [10] was 2.8% (inactive); in [12], 1% (inactive). Moreover, the binding (% of control) in assay [13] was 100% (inactive). The efflux inhibition (fraction of control) in [17] was 0.39 (inactive). In assay [19], the differentiation response was 4.15% (inactive).
For the compound `CCn1c(O)c(C(=O)CC2NCCc3ccccc32)c(=O)n(CC)c1=S` (stereo not given), in assay [1], the percent of DMSO control GFP is 95.2% (inactive). Besides, the figures for the GFP response vs DMSO in assay [2] and in assay [4] were 118% (inactive) and 132% (inactive), respectively. Also, the percent response of DMSO control in assay [3] was 97.7% (inactive). Further, the GFP response, % of DMSO in assay [5] was 101% (inactive). The double positive events in [6] came to 55.8%. Further, the vesicle binding response in [6] was 186% (inactive). Further, the inhibition in assay [7] is -7.25% (inactive); in assay [11] it was 5.21% (inactive); in assay [14] it was 2.4% (inactive); in assay [15], 1.1% (inactive); in assay [16] it was -11.5% (inactive); in [18] it was -11% (inactive). Further, in assay [8], the superoxide response (% of plate) is 113% (inactive). For the same compound, in [9], the aptamer binding inhibition is 1% (inactive). The response in assay [10] is 20.4% (inactive); in [12], 1.26% (inactive). For the same compound, in [13], the binding (% of control) was 102% (inactive). In addition, the efflux inhibition (fraction of control) in assay [17] was -0.03 (inactive). Further, in assay [19], the differentiation response is -15.2% (inactive).
`C[C@@]1(CO)[C@H](O)CC[C@@]2(C)[C@H]1CC[C@H]1C[C@@H]3C[C@@]12CC[C@]3(O)CO`: the percent of DMSO control GFP in assay [1] was 105% (inactive). The GFP response vs DMSO was 106% (inactive) in [2] and 103% (inactive) in assay [4]. In addition, the percent response of DMSO control in assay [3] was 102% (inactive). For the same compound, in assay [5], the GFP response, % of DMSO was 99.3% (inactive). The same compound displayed a double positive events in [6] of 62.9%. Further, the vesicle binding response in assay [6] was 225% (inactive). Moreover, the inhibition is 17.7% (inactive) in assay [7]; 54.5% (active) in [11]; 4.1% (inactive) in assay [14]; 1% (inactive) in [15]; -0.5% (inactive) in [16]; 6% (inactive) in assay [18]. Further, the superoxide response (% of plate) in assay [8] is 102% (inactive). Moreover, the aptamer binding inhibition in assay [9] is 0% (inactive). In addition, the response in assay [10] was 0.18% (inactive); in assay [12] it was 3.03% (inactive). In addition, in [13], the binding (% of control) is 100% (inactive). The efflux inhibition (fraction of control) in assay [17] was -0.04 (inactive). For the same compound, the differentiation response in [19] is -1.65% (inactive).

For the origin of these results see PubChem BioAssay.
